In the supplement of paper PMC12494721:
Structures can show the parent of a compound that is named as a salt.

Experiments:
Conditions in all cases: incubation time: 27 h, anaerobic, 37 °C;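 for the amine columns active = adjusted P below 0.05 in both replicates with a change the same way and a mean fold change under 0.8 or over 1.25; inactive = the rest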
[1] = tested on: Clostridium sporogenes DSM 1664; assay: growth (OD595) fold change vs plate DMSO controls (fold change (ratio)); higher = more growth
Summary of the method: (§1)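 Anaerobic 27 h, 37 °C mGAM 96-well cultures were shaken, then read for absorbance at 595 nm. Values were blank-subtracted and corrected for compound background using 20 µM compound solutions in water. A calibration factor of 5 converted them to OD. Growth is the fold change versus the median of plate DMSO controls. Fold changes above 1.5 were set to NA, and values are the mean of 2 biological replicates.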

Escherichia coli IAI1 [2] = assay: as above
Summary of the method: as §1

[3] = tested on: Klebsiella aerogenes DSM 30053; assay: as above
Summary of the method: as §1

[4] = tested on: Ruminococcus gnavus DSM 108212; assay: as above
Summary of the method: as §1

[5] = tested on: Klebsiella aerogenes DSM 30053; assay: fold change of Histamine concentration vs plate DMSO controls (fold change (ratio)); higher = more amine produced, active = hit call of the paper (significant change in both replicates, either direction)
Summary of the method: (§2)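 Amine values are fold changes relative to DMSO-only wells on the same plate. They derive from 27 h, 37 °C anaerobic mGAM cultures of four gut bacterial strains in 80 µL wells, dosed at 20 µM final, or 50 µM final for sweeteners. Extraction of the whole culture, LC–triple-quadrupole MS in dynamic MRM mode, external calibration curves and within-batch drift correction were used, with 2 biological replicates averaged.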

[6] = tested on: Clostridium sporogenes DSM 1664; assay: fold change of Tryptamine concentration vs plate DMSO controls (fold change (ratio)); higher = more amine produced, active = hit call of the paper (significant change in both replicates, either direction)
Summary of the method: as §2

[7] = tested on: Ruminococcus gnavus DSM 108212; assay: as above
Summary of the method: as §2

Escherichia coli IAI1 [8] = assay: fold change of Putrescine concentration vs plate DMSO controls (fold change (ratio)); higher = more amine produced, active = hit call of the paper (significant change in both replicates, either direction)
Summary of the method: as §2

[9] = tested on: Klebsiella aerogenes DSM 30053; assay: as above
Summary of the method: as §2

Escherichia coli IAI1 [10] = assay: fold change of Cadaverine concentration vs plate DMSO controls (fold change (ratio)); higher = more amine produced, active = hit call of the paper (significant change in both replicates, either direction)
Summary of the method: as §2

[11] = tested on: Klebsiella aerogenes DSM 30053; assay: as above
Summary of the method: as §2

[12] = tested on: Ruminococcus gnavus DSM 108212; assay: fold change of 2-Phenylethylamine concentration vs plate DMSO controls (fold change (ratio)); higher = more amine produced, active = hit call of the paper (significant change in both replicates, either direction)
Summary of the method: as §2

Compound	growth [1]	growth (Escherichia coli IAI1 [2])	growth [3]	growth [4]	fold change of Histamine concentration [5]	fold change of Tryptamine concentration [6]	fold change of Tryptamine concentration [7]	fold change of Putrescine concentration (Escherichia coli IAI1 [8])	fold change of Putrescine concentration [9]	fold change of Cadaverine concentration (Escherichia coli IAI1 [10])	fold change of Cadaverine concentration [11]	fold change of 2-Phenylethylamine concentration [12]
CCCC1C(=O)N2C(N(C)C)=Nc3ccc(C)cc3N2C1=O (stereo not given) [Azapropazone] (20 µM)	1.1	1	0.964	1.01	1.08 (inactive)	1.09 (inactive)	0.961 (inactive)	0.996 (inactive)	1 (inactive)	0.997 (inactive)	0.978 (inactive)	0.91 (inactive)
CCCCCN(CCCCC)C(=O)C(CCC(=O)O)NC(=O)c1ccc(Cl)c(Cl)c1 (stereo not given) [Lorglumide sodium salt] (20 µM)	0.981	1.02	1.02	1.01	0.987 (inactive)	0.763 (active)	0.94 (inactive)	1.07 (inactive)	1.01 (inactive)	1.03 (inactive)	1.01 (inactive)	0.919 (inactive)
CC1(C)O[C@@H]2C[C@H]3[C@@H]4C[C@H](F)C5=CC(=O)C=C[C@]5(C)[C@H]4[C@@H](O)C[C@]3(C)[C@]2(C(=O)CO)O1 [Flunisolide] (20 µM)	0.942	0.993	1.03	0.998	0.949 (inactive)	1.03 (inactive)	1.19 (inactive)	1.05 (inactive)	1.05 (inactive)	1.07 (inactive)	1.09 (inactive)	1.51 (inactive)
O=c1oc2cc(O)ccc2s1 [Tioxolone] (20 µM)	1.04	1.01	0.979	1.07	1.02 (inactive)	1.05 (inactive)	0.987 (inactive)	1.02 (inactive)	0.997 (inactive)	0.989 (inactive)	0.987 (inactive)	0.959 (inactive)
Clc1ccc(C(Cn2ccnc2)OCc2c(Cl)cccc2Cl)c(Cl)c1 (stereo not given) [Isoconazole] (20 µM)	0.999	0.858	0.862	0.0371	1 (inactive)	0.846 (inactive)	0.265 (active)	1.01 (inactive)	1.01 (inactive)	0.966 (inactive)	1 (inactive)	0.289 (active)
Clc1cccc(Cl)c1NC1=NCCN1 [Clonidine hydrochloride] (20 µM)	0.856	0.984	0.989	0.99	1.04 (inactive)	0.953 (inactive)	1.09 (inactive)	0.995 (inactive)	1.01 (inactive)	0.996 (inactive)	0.992 (inactive)	1.08 (inactive)
CC(C)OC(=O)C(C(=O)OC(C)C)=C1SC=CS1 [Malotilate] (20 µM)	1.09	1.07	1.08	1.16	0.94 (inactive)	0.958 (inactive)	0.956 (inactive)	1.07 (inactive)	1.04 (inactive)	0.949 (inactive)	1.02 (inactive)	0.88 (inactive)
CC(=O)Nc1ccc(C(=O)O)cc1 [Acedoben] (20 µM)	1.09	1	0.977	0.997	1.02 (inactive)	0.935 (inactive)	1.03 (inactive)	1.01 (inactive)	1 (inactive)	1.02 (inactive)	0.995 (inactive)	1 (inactive)
N[C@@H](CCC(=O)N[C@@H](CS)C(=O)NCC(=O)O)C(=O)O [Glutathione] (20 µM)	1.1	1.04	1.04	1.22	0.965 (inactive)	1.1 (inactive)	1.01 (inactive)	1.04 (inactive)	1.01 (inactive)	1.03 (inactive)	1.01 (inactive)	1.02 (inactive)
COc1ccc2c(c1)C(=O)N(CCc1ccc(S(=O)(=O)NC(=O)NC3CCCCC3)cc1)C(=O)C2(C)C [Gliquidone] (20 µM)	0.999	1.05	0.984	0.999	1.04 (inactive)	0.929 (inactive)	0.956 (inactive)	1.04 (inactive)	1 (inactive)	1.04 (inactive)	0.988 (inactive)	0.942 (inactive)
CC[C@H](c1ccc(O)cc1)[C@@H](CC)c1ccc(O)cc1 [Hexestrol] (20 µM)	0.933	1.03	0.999	0.869	1.06 (inactive)	0.609 (active)	0.789 (active)	1.05 (inactive)	1.01 (inactive)	1.06 (inactive)	0.989 (inactive)	0.749 (inactive)
C[C@]1(Cn2ccnn2)[C@H](C(=O)O)N2C(=O)C[C@H]2S1(=O)=O [Tazobactam] (20 µM)	0.105	1	0.973	1.05	0.904 (inactive)	0.703 (active)	1.05 (inactive)	1.05 (inactive)	1.04 (inactive)	0.989 (inactive)	1.03 (inactive)	1.1 (inactive)
Cc1cc(C(C)(C)C)cc(C)c1CC1=NCCN1 [Xylometazoline hydrochloride] (20 µM)	0.986	1.01	1.01	1.1	0.982 (inactive)	1.01 (inactive)	1.01 (inactive)	0.986 (inactive)	0.966 (inactive)	0.968 (inactive)	1 (inactive)	0.998 (inactive)
COc1cc(C)nc(-n2nc(C)cc2OC)n1 [Epirizole] (20 µM)	0.918	0.98	1	0.89	1.02 (inactive)	1.04 (inactive)	0.971 (inactive)	0.949 (inactive)	1.02 (inactive)	1.01 (inactive)	1.02 (inactive)	1.02 (inactive)
CCCc1ncc(C[n+]2ccccc2C)c(N)n1 [Amprolium hydrochloride] (20 µM)	1.01	0.954	0.982	0.95	1.01 (inactive)	1 (inactive)	1.11 (inactive)	0.995 (inactive)	0.941 (inactive)	0.936 (inactive)	1.03 (inactive)	1.15 (inactive)
N#Cc1cc(NC(=O)C(=O)O)c(Cl)c(NC(=O)C(=O)O)c1 [Lodoxamide] (20 µM)	1.02	1.15	1.01	1.12	0.985 (inactive)	1.05 (inactive)	0.986 (inactive)	1.17 (inactive)	1.01 (inactive)	0.977 (inactive)	0.997 (inactive)	0.934 (inactive)
C/C(O)=C(\C#N)C(=O)Nc1ccc(C(F)(F)F)cc1 [Teriflunomide] (20 µM)	0.938	1.02	1.01	0.966	1.01 (inactive)	0.946 (inactive)	1 (inactive)	1.07 (inactive)	1.02 (inactive)	1.09 (inactive)	0.998 (inactive)	1.04 (inactive)
O=c1[nH]c(=O)n(C2CCCO2)cc1F (stereo not given) [Tegafur] (20 µM)	1.08	0.975	1.01	0.933	0.969 (inactive)	1.01 (inactive)	1.06 (inactive)	1.25 (inactive)	1 (inactive)	0.967 (inactive)	1.01 (inactive)	1.03 (inactive)
O=c1n(CCCN2CCN(c3cccc(Cl)c3)CC2)nc2ccccn12 [Trazodone hydrochloride] (20 µM)	1.09	0.982	0.987	1.06	1.03 (inactive)	0.988 (inactive)	0.809 (inactive)	1.01 (inactive)	0.997 (inactive)	0.982 (inactive)	0.99 (inactive)	0.799 (inactive)
CC(C)(Oc1ccc(CCNC(=O)c2ccc(Cl)cc2)cc1)C(=O)O [Bezafibrate] (20 µM)	1.06	1.01	0.993	0.854	0.964 (inactive)	0.996 (inactive)	1.01 (inactive)	0.997 (inactive)	0.991 (inactive)	0.983 (inactive)	0.992 (inactive)	1.01 (inactive)
Nc1nc(=S)c2ncn([C@@H]3O[C@H](CO)[C@@H](O)[C@H]3O)c2[nH]1 [Thioguanosine] (20 µM)	0.927	0.951	1.03	0.773	0.953 (inactive)	0.981 (inactive)	0.955 (inactive)	0.479 (inactive)	1.01 (inactive)	0.903 (inactive)	1.03 (inactive)	0.925 (inactive)
CCC1(c2ccccc2)NC(=O)N(C)C1=O (stereo not given) [Mephenytoin] (20 µM)	0.908	1.05	1.11	1.14	0.905 (inactive)	1.09 (inactive)	1.02 (inactive)	1.06 (inactive)	1.02 (inactive)	1.01 (inactive)	1.02 (inactive)	1.03 (inactive)
CC(=O)OCC(=O)NCCCOc1cccc(CN2CCCCC2)c1 [Roxatidine acetate hydrochloride] (20 µM)	1.02	1.06	1.01	0.677	0.958 (inactive)	0.989 (inactive)	0.972 (inactive)	1.27 (inactive)	1.01 (inactive)	1.18 (inactive)	1.01 (inactive)	0.905 (inactive)
c1ccc2[nH]c(-c3cscn3)nc2c1 [Tiabendazole] (20 µM)	1.06	0.991	0.899	0.962	1.12 (inactive)	1.01 (inactive)	1.02 (inactive)	0.997 (inactive)	0.964 (inactive)	1.04 (inactive)	0.979 (inactive)	1.04 (inactive)
Oc1cc(O)c2c(c1)O[C@H](c1ccc(O)c(O)c1)[C@@H](O)C2 [Cianidanol] (20 µM)	1.04	0.998	0.998	1.06	1.03 (inactive)	1.26 (active)	0.867 (inactive)	0.977 (inactive)	0.95 (inactive)	0.859 (inactive)	0.993 (inactive)	0.978 (inactive)
